Measurements taken from PubChem BioAssay (Tox21).
Where “and” joins values, the source holds several entries; their conditions need not be identical. Identical values can stand only once. Results filed as inconclusive are left out. Entries that show only a call come without a potency. The source holds several records for some structures; these can differ, active in one and inactive in another. Calls of active or inactive are those of the source. Unless noted, the call rests on the fitted dose curve; in most records, active means well fitted curve in the direction sought with a large enough effect in the repeat runs; inconclusive means weak or mixed curves; inactive means no such curve, though single readings can be large; an effect the other way counts as inactive or inconclusive.

What was measured:
[1] = qHTS assay to identify small molecule antagonists of the thyroid receptor (TR) signaling pathway - cell viability counter screen (AID 743064); further: nearly all actives have a fitted effect of over 50% in size; further: potency means the concentration at half of the fitted maximal effect
How it was run: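 In rat pituitary GH3.TRE-Luc reporter cells co-exposed to compound and 1 nM T3 for 23.5 h, cytotoxicity was assessed with CellTiter-Fluor in the same wells, read by fluorescence.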

[2] = qHTS assay to identify small molecule antagonists of the thyroid receptor (TR) signaling pathway (AID 743065); further: series mostly up to about 70 µM; nearly all actives have a fitted effect of over 55% in size
How it was run: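 GH3.TRE-Luc rat pituitary cells (two TREs driving luciferase) were dosed with compound, then stimulated with 1 nM T3 (final) for 23.5 h at 37 C. ONE-Glo luminescence was the read-out, with CellTiter-Fluor fluorescence as the cytotoxicity counter-screen.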

[3] = system: thyroid hormone receptor (rat, GH3 cells); assay: qHTS assay to identify small molecule agonists of the thyroid receptor (TR) signaling pathway (AID 743066; calls by dose curve)
[4] = molecular target: Estrogen receptor (Homo sapiens) (UniProt P03372); assay: qHTS assay to identify small molecule antagonists of the estrogen receptor alpha (ER-alpha) signaling pathway (AID 743069; active means well fitted curve in the direction sought with a large enough effect in the signal ratio in the repeat runs, not every such curve was filed as active; the % refers to the signal ratio)
How it was run: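 HEK293 ER-alpha-UAS-bla GripTite cells, held overnight in 2% charcoal-stripped FBS, 5,000 cells/well, preincubated 4 h, then compound plus 17beta-estradiol for 18 h at 37C. Beta-lactamase read by LiveBLAzer B/G FRET substrate, 2 h at room temperature.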

[5] = qHTS assay to identify small molecule antagonists of the estrogen receptor alpha (ER-alpha) signaling pathway - cell viability counter screen (AID 743074; calls by dose curve;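 further: HEK293 cells carrying ER-alpha-UAS-bla reporter stimulated with 17beta-estradiol; nearly all actives have a fitted effect of over 45% in size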)
[6] = molecular target: Estrogen receptor (Homo sapiens) (UniProt P03372); assay: qHTS assay to identify small molecule agonists of the estrogen receptor alpha (ER-alpha) signaling pathway (AID 743075; calls by dose curve)
[7] = molecular target: Estrogen receptor (Homo sapiens) (UniProt P03372); assay: qHTS assay to identify small molecule agonists of the estrogen receptor alpha (ER-alpha) signaling pathway using the BG1 cell line (AID 743079); further: nearly all actives have a fitted effect of over 20% in size; further: potency means the concentration at half of the fitted maximal effect
[8] = qHTS assay to identify small molecule antagonists of the estrogen receptor alpha (ER-alpha) signaling pathway using the BG1 cell line (AID 743080; calls by dose curve;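 further: BG1 cells stimulated with 17beta-estradiol alongside compound; series mostly up to about 70 µM; nearly all actives have a fitted effect of over 25% in size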)
How it was run: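 BG1Luc4E2, endogenous ER-alpha, 4xERE-luc; 5 d charcoal-stripped FBS, phenol red free; 24 h plating; cpd + 17beta-estradiol 21.5 h, 37 C/5% CO2; CellTiter-Fluor viability 30 min, then ONE-Glo luciferase 30 min RT.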

[9] = qHTS assay to identify small molecule antagonists of the estrogen receptor alpha (ER-alpha) signaling pathway using the BG1 cell line - cell viability counter screen (AID 743081);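 further: compound given together with 17beta-estradiol as the ER stimulus; nearly all actives have a fitted effect of over 45% in size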; further: potency means the concentration at half of the fitted maximal effect
Aromatase (Homo sapiens) = Aromatase (Homo sapiens) (UniProt P11511); assay: qHTS assay to identify aromatase inhibitors (AID 743083); further: series mostly up to about 70 µM; nearly all actives have a fitted effect of over 55% in size
[10] = qHTS assay to identify aromatase inhibitors - cell viability counter screen (AID 743084);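 further: cells stimulated with testosterone during compound exposure; nearly all actives have a fitted effect of over 55% in size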; further: potency means the concentration at half of the fitted maximal effect
[11] = qHTS assay to identify small molecule that activate the aryl hydrocarbon receptor (AhR) signaling pathway - cell viability counter screen (AID 743086); further: nearly all actives have a fitted effect of over 45% in size; further: potency means the concentration at half of the fitted maximal effect
How it was run: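 HepG2-AhR-luc (HG2L7.5c1) cells, 4000/well, treated 24 h at 37 C with compound; viability measured as CellTiter-Fluor fluorescence after 30 min in the same wells as the luciferase read.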

[12] = molecular target: Peroxisome proliferator-activated receptor gamma (Homo sapiens) (UniProt P37231); assay: qHTS assay to identify small molecule agonists of the peroxisome proliferator-activated receptor gamma (PPARg) signaling pathway (AID 743094; active means well fitted activation curve with a large enough effect in the signal ratio in the repeat runs, not every such curve was filed as active; the % refers to the signal ratio)
How it was run: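 Beta-lactamase FRET fluorescence was the read-out after a 1 h room-temperature substrate step, following 17 h compound treatment at 37C of HEK293H cells expressing a UAS-driven bla reporter responsive to PPARg.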

[13] = qHTS assay to identify small molecule antagonists of the peroxisome proliferator-activated receptor gamma (PPARg) signaling pathway - cell viability counter screen (AID 743194); further: nearly all actives have a fitted effect of over 55% in size
How it was run: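 Cytotoxicity counter screen in PPARg-bla HEK293H cells, same wells as reporter assay. Compounds plus 50 nM rosiglitazone (final) for 17 h at 37 C, then viability read by CellTiter-Glo luminescence.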

[14] = qHTS assay for small molecule agonists of the antioxidant response element (ARE) signaling pathway (AID 743202; active means well fitted activation curve with a large enough effect in the signal ratio in the repeat runs, not every such curve was filed as active; the % refers to the signal ratio)
How it was run: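 ARE-bla HepG2 cells (beta-lactamase reporter under the antioxidant response element), plated 5 hours, then exposed to compounds 16 hours at 37 C. LiveBLAzer B/G FRET substrate added for 2 hours at room temperature; fluorescence intensity read.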

[15] = qHTS assay for small molecule agonists of the antioxidant response element (ARE) signaling pathway - cell viability counter screen (AID 743203; calls by dose curve; further: nearly all actives have a fitted effect of over 55% in size)
How it was run: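 HepG2 cells carrying ARE-driven beta-lactamase; 2,000 cells/well; 5 hrs plating; compound pinned from DMSO; 16 hrs 37C/5% CO2; CellTiter-Glo added; 30 min RT; luminescence.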

[16] = qHTS assay for small molecule activators of the heat shock response signaling pathway - cell viability counter screen (AID 743209); further: nearly all actives have a fitted effect of over 50% in size
How it was run: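 Luminescence from CellTiter-Glo, added after the beta-lactamase FRET read, gave the viability signal. Cells were HSE-bla HeLa treated with DMSO-dissolved compounds for 5 h at 37 C following overnight plating.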

[17] = qHTS assay for small molecule activators of the heat shock response signaling pathway (AID 743210; active means well fitted activation curve with a large enough effect in the signal ratio in the repeat runs, with a control signal flat, not every such curve was filed as active; the % refers to the signal ratio; further: series mostly up to about 63 µM)
How it was run: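 HSE-bla HeLa cells (beta-lactamase reporter under heat shock response elements), plated overnight, then exposed to compounds 5 h at 37 C; LiveBLAzer B/G FRET substrate added, 2.5 h at room temperature, fluorescence intensity read.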

[18] = molecular target: Aryl hydrocarbon receptor (Homo sapiens) (UniProt P35869); assay: qHTS assay to identify small molecule that activate the aryl hydrocarbon receptor (AhR) signaling pathway (AID 743085); further: nearly all actives have a fitted effect of over 15% in size; further: potency means the concentration at half of the fitted maximal effect;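 on activation: HG2L7.5c1 human HepG2 liver cells with stably integrated DRE-driven firefly reporter; series mostly up to about 70 µM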
How it was run: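 AhR agonist activity is inferred from enhanced light output of a DRE-controlled firefly luciferase reporter in HepG2 cells, measured with ONE-Glo following 24 h treatment at 37C.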

[19] = molecular target: Peroxisome proliferator-activated receptor gamma (Homo sapiens) (UniProt P37231); assay: qHTS assay to identify small molecule antagonists of the peroxisome proliferator-activated receptor gamma (PPARg) signaling pathway (AID 743191; calls by dose curve; further: series mostly up to about 63 µM; nearly all actives have a fitted effect of over 30% in size)
How it was run: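 GeneBLAzer PPARg UAS-bla HEK293H cells, 5 h post-plating, exposed to compounds 17 h at 37C. LiveBLAzer B/G FRET substrate added for 1 h at room temperature; beta-lactamase reporter read by fluorescence intensity.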

Estrogen receptor (Homo sapiens), sequence (P03372 whole entry, looked up): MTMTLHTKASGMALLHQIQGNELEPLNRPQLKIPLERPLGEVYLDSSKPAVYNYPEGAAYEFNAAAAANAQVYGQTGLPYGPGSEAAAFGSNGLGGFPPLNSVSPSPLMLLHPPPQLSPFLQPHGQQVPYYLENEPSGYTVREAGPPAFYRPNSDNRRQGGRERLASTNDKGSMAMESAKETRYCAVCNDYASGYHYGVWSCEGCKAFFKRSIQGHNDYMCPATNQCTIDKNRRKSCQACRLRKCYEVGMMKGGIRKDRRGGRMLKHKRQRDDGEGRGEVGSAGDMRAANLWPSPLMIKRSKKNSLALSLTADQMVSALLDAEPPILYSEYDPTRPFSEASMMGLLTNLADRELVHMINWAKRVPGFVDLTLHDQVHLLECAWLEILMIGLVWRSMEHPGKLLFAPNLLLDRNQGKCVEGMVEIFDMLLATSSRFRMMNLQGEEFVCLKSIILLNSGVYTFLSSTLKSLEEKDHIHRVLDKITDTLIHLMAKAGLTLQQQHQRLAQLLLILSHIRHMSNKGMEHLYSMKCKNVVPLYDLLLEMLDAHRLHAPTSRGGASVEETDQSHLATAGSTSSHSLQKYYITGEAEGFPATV
Peroxisome proliferator-activated receptor gamma (Homo sapiens), sequence (P37231 whole entry, looked up): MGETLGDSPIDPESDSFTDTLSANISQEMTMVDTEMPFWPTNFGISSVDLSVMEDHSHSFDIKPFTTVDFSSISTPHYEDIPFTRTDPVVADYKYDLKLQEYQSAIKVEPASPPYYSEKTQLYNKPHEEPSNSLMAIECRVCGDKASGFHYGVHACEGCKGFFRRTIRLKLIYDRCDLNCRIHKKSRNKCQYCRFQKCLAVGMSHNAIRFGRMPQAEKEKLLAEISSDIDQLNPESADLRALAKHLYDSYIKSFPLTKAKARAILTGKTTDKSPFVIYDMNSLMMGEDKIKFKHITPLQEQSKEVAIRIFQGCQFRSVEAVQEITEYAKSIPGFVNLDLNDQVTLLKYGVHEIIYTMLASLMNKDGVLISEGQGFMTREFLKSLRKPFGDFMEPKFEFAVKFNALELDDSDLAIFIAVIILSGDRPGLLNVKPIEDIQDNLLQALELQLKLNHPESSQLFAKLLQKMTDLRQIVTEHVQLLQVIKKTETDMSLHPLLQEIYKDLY
Aryl hydrocarbon receptor (Homo sapiens), sequence (P35869 whole entry, looked up): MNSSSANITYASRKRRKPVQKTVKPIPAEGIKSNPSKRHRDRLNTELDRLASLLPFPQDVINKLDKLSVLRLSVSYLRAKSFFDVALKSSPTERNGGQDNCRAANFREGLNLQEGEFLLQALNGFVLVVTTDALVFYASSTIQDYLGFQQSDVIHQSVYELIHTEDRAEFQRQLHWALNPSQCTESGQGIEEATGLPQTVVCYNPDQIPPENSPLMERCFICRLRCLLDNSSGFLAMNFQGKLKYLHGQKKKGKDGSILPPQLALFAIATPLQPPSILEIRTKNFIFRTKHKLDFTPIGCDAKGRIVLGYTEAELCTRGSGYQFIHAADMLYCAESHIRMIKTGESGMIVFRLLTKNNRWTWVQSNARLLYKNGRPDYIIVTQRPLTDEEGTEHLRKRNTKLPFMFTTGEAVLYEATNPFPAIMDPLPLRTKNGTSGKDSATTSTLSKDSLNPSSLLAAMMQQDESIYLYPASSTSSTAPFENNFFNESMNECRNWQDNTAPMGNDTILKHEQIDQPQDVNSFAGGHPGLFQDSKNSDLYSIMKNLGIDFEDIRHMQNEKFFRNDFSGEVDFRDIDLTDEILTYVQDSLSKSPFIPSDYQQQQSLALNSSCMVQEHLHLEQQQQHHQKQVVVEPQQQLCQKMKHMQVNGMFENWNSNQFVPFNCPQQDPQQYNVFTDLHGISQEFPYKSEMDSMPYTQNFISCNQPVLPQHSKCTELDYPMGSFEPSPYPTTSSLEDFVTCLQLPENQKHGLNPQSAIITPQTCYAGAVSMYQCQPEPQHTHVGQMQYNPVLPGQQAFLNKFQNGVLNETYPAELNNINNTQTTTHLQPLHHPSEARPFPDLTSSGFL
Aromatase (Homo sapiens), sequence (P11511 whole entry, looked up): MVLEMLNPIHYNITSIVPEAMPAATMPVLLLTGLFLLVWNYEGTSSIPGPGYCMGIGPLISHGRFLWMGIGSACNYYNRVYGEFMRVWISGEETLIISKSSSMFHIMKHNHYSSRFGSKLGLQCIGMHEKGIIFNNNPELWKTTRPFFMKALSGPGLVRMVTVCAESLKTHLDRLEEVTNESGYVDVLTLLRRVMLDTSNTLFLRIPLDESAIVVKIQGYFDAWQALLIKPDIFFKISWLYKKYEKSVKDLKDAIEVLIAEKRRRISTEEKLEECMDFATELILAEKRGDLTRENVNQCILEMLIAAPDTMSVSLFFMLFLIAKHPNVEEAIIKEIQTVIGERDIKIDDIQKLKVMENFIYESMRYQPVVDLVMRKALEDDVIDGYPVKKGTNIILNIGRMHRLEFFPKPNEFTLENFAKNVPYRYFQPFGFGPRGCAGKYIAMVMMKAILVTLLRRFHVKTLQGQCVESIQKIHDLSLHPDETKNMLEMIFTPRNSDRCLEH

| SMILES | Potency [1] | Potency [2] | outcome [3] | Potency [4] | Potency [5] | Potency [6] | Potency [7] | Potency [8] | Potency [9] | Potency (Aromatase (Homo sapiens)) | Potency [10] | Potency [11] | outcome [12] | Potency [13] | Potency [14] | Potency [15] | Potency [16] | outcome [17] | Potency [18] | Potency [19] |
| --- | --- | --- | --- | --- | --- | --- | --- | --- | --- | --- | --- | --- | --- | --- | --- | --- | --- | --- | --- | --- |
| c1ccc2ccccc2c1 | inactive | inactive | inactive | inactive | inactive | inactive | inactive | inactive | inactive | inactive | inactive | inactive | inactive | inactive | inactive | inactive | inactive | inactive | – | – |
| Cc1cc(=O)[nH]c(C(C)C)n1 | inactive | inactive | inactive | inactive | inactive | inactive | inactive | inactive | inactive | inactive | inactive | inactive | inactive | inactive | inactive | – | inactive | inactive | inactive | inactive |
| CC(C)(CO)COC(=O)C(C)(C)CO | inactive | inactive | inactive | inactive | inactive | inactive | inactive | inactive | inactive | inactive | inactive | inactive | inactive | inactive | inactive | inactive | inactive | inactive | inactive | – |
| O=S(=O)(O)CCS | inactive | inactive | inactive | inactive | inactive | inactive | inactive | inactive | inactive | inactive | inactive | inactive | inactive | inactive | inactive | inactive | inactive | inactive | inactive | – |
| COCC(=O)O | inactive | inactive | inactive | inactive | inactive | inactive | inactive | inactive | inactive | inactive | inactive | inactive | inactive | inactive | inactive | inactive | inactive | inactive | inactive | – |
| Clc1cc(Cl)c(Cl)cc1Cl | inactive | inactive | inactive | inactive | inactive | inactive | 62.1 µM (active) and inactive | inactive | inactive | inactive | inactive | inactive | inactive | inactive | inactive | inactive | inactive | inactive | – | inactive |
| COCC(C)O (stereo not drawn) | inactive | inactive | inactive | inactive | inactive | inactive | inactive and 61.1 µM (active) | inactive | inactive | inactive | inactive | inactive | inactive | inactive | inactive | – | inactive | – | – | – |
| CC(C)Cc1ccccc1 | inactive | inactive | inactive | inactive | inactive | inactive | inactive | inactive | inactive | inactive | inactive | inactive | inactive | inactive | inactive | inactive | inactive | inactive | – | – |
| CCOC(=O)[C@H](CCc1ccccc1)N[C@@H](C)C(=O)N1Cc2ccccc2C[C@H]1C(=O)O | inactive | inactive | inactive | inactive | inactive | inactive | inactive | inactive | inactive | inactive | inactive | inactive | inactive | inactive | inactive | inactive | inactive | inactive | 6.16 µM (active) | – |
| CC1(C)CC(N=C=O)CC(C)(CN=C=O)C1 (stereo not drawn) | inactive | inactive | inactive | inactive | inactive | inactive | inactive | inactive | inactive | inactive | inactive | inactive | inactive | inactive | inactive | inactive | inactive | inactive | – | – |
| C=C(C)C(=O)OCCCCCCCCCCCC | inactive | inactive | inactive | inactive | inactive | inactive | inactive | inactive | inactive | inactive | inactive | inactive | inactive | inactive | inactive | inactive | inactive | inactive | inactive | inactive |
| C=C1C2CCC(C2)C1(C)C (stereo not drawn) | inactive | inactive | inactive | inactive | inactive | inactive | inactive | inactive | inactive | inactive | inactive | inactive | inactive | inactive | inactive | inactive | inactive | inactive | – | inactive |
| Cc1ccc(C)c(C)c1 | inactive | inactive | inactive | inactive | inactive | inactive | inactive | inactive | inactive | inactive | inactive | inactive | inactive | inactive | inactive | inactive | inactive | inactive | – | – |
| O=S(=O)(O)c1cc(S(=O)(=O)O)c2c(N=Nc3ccccc3)c(O)ccc2c1 | 27.4 µM (active) and 68.6 µM (active) | inactive | inactive | inactive | inactive | inactive | inactive | inactive | 27.4 µM (active) and 30.6 µM (active) | inactive | 24.4 µM (active) and 27.3 µM (active) | 21.8 µM (active) and 21.7 µM (active) | – | inactive | inactive | inactive | inactive | inactive | – | – |
